Results reported in ChEMBL document CHEMBL3988442, “University of Dundee, Small-Polar-MMV Screening Library” (2021).

Columns and labels:
[1] = target: T1, Aspartate--tRNA(Asp/Asn) ligase (Mycobacterium tuberculosis (strain ATCC 25618 / H37Rv)) (UniProt P9WFW3); assay: Assay for Asp RNA synthetase-1 from Mycobacterium tuberculosis; assay type: functional; parameters: scale not given: direction of the effect not stated beside the values; details: 30 µM; further: in the data most compounds retested in dose-response had high values
T1 sequence (whole entry): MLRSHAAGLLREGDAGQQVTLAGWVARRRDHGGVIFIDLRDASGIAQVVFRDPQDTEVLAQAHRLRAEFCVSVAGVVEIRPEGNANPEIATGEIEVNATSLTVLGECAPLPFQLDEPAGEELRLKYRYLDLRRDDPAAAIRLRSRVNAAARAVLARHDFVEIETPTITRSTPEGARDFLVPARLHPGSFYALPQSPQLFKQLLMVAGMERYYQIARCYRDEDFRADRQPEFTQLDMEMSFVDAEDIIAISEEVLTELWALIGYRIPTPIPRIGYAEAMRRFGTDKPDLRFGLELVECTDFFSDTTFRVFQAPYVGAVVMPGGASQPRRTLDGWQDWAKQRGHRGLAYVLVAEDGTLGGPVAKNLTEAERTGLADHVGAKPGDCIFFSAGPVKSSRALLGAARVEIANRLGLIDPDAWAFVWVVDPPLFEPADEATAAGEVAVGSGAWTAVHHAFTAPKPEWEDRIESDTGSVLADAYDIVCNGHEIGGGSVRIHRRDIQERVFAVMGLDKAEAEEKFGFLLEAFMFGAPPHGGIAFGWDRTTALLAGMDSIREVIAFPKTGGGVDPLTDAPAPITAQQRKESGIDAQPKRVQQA

[2] = target: Shiga toxin 2 (Escherichia coli O157:H7) (UniProt P09385+P09386); assay: E. coli 0.157:H7 Shiga Toxin SOP - stx2 screening assay; assay type: functional; parameters: scale not given: direction of the effect not stated beside the values; details: 30 µM

Compound	Percent Effect [1] [%]	Percent Effect [2] [%]
CN1N=C(C(=O)N2CCCC(CCc3c(F)cccc3F)C2)CCC1=O (stereo not drawn)	-2.6	9.43
CC(NC(=O)NCC1(N2CCCCC2)CCCCC1)c1nncn1C (stereo not drawn)	-4.55	27.5
COc1cccc(N2CCN(Cc3ncc[nH]3)CC2=O)c1	0.446	-4.16
CC(C)C(NC(=O)NCCNc1ccccn1)c1cccs1 (stereo not drawn)	7.74	3.04
O=C(NCCNc1ncccn1)N(Cc1ccc(F)cc1F)C1CC1	-3.51	12.1
O=C(NCCN1CCCCC1)c1nc(-c2ccc3cc[nH]c3c2)no1	6.42	-77.4
CN1N=C(C(=O)NCc2ccc3c(c2)CCCN3C)CCC1=O	-4.96	-42.9
CC(=O)Nc1nc(CN2CCOC(Cn3cc(C)cn3)C2)cs1 (stereo not drawn)	-1.93	16.6
COc1cc2nc3n(c(=O)c2cc1OC)CCN(C)CC3	-1.59	-7.54
Cn1ccc(-c2cc(C(=O)N3CCOCC3)c3ccccn23)n1	3.13	-17.8
CN(CC(=O)NC1(C#N)CCCC1)C1CCCN(c2cccnn2)C1 (stereo not drawn)	7.28	21.9
CCN(Cc1ccc2c(c1)OCCO2)C(=O)NCc1nc(C)cs1	-0.519	28.5
CS(=O)(=O)NC1CCCN(C(=O)NCc2cc[nH]n2)C1 (stereo not drawn)	-0.0288	2.05
Cc1cc(C)n(CC2CCCCN2C(=O)c2cnn(C)c2)n1 (stereo not drawn)	-5.01	-14
CCc1nc(C2CCCN2Cc2nc3ccccc3o2)no1 (stereo not drawn)	-0.404	9.5
O=C(NCc1ccccn1)[C@H]1COC[C@H]2CN(Cc3ccoc3)C[C@H]21	-0.779	-0.902
CC(Cn1cccn1)NC(=O)N(C)Cc1ccc(Cl)s1 (stereo not drawn)	-7.31	-6.54
Cc1cc(=O)[nH]c(NCCNC(=O)C(c2ccc(F)cc2)N(C)C)n1 (stereo not drawn)	-2.14	-65.1
CC1CCCN(CC(=O)N2CCC(c3ncc4c(n3)CCNC4)CC2)C1 (stereo not drawn)	-2.22	-1.44
